# Columns and labels:
# Assay in all cases: PBM binding z-score (relative to random genomic background probes); higher = stronger binding; sequences stand for … in GC…GCGATTGACAGCGTAGAATGAAGG
# [1] = test system: FXR:RXRa (NR concentration 270 nM, RXRa partner concentration 90 nM)
# Procedure, shortened: (§1)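 Binding buffer was PBS pH 7.4 with 2% milk, 0.02% Triton X-100, 1 mM DTT, 0.2 mg/mL BSA and 0.4 mg/ml salmon testes DNA. In it, ligand-free nuclear receptor dimers were incubated 1 h on custom Agilent 4×180K protein-binding microarrays carrying double-stranded probes. Antibodies against each partner (one per run) detected binding, and z-scores were calculated against random background probes after regression normalization of scanned fluorescence.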
# [2] = test system: LXRa:RXRa (NR concentration 270 nM, RXRa partner concentration 90 nM)
# Procedure, shortened: as §1
# [3] = test system: LXRa homodimer (NR concentration 270 nM)
# Procedure, shortened: as §1
# [4] = test system: LXRb:RXRa (NR concentration 270 nM, RXRa partner concentration 90 nM)
# Procedure, shortened: as §1
# [5] = test system: PPARa:RXRa (NR concentration 270 nM, RXRa partner concentration 90 nM)
# Procedure, shortened: as §1
# [6] = test system: PPARg:RXRa (NR concentration 180 nM, RXRa partner concentration 90 nM)
# Procedure, shortened: as §1
# [7] = test system: PPARg:RXRa 270nM:90nM, anti-RXR (NR concentration 270 nM, RXRa partner concentration 90 nM)
# Procedure, shortened: as §1
# [8] = test system: PPARg:RXRa 30nM:10nM, anti-RXR (NR concentration 30 nM, RXRa partner concentration 10 nM)
# Procedure, shortened: as §1
# [9] = test system: PPARg:RXRa 90nM:30nM, anti-RXR (NR concentration 90 nM, RXRa partner concentration 30 nM)
# Procedure, shortened: as §1
# [10] = test system: PPARg:RXRa DBDmut IVT, anti-RXR (DBD mutation: RXRa K156A/R161A, NR concentration 270 nM, RXRa partner concentration 90 nM)
# Procedure, shortened: as §1
# [11] = test system: PPARg:RXRa IVT, anti-PPARg (NR concentration 270 nM, RXRa partner concentration 90 nM)
# Procedure, shortened: as §1
# [12] = test system: PPARg homodimer (NR concentration 180 nM)
# Procedure, shortened: as §1
# [13] = test system: PXR:RXRa (NR concentration 270 nM, RXRa partner concentration 90 nM)
# Procedure, shortened: as §1
# [14] = test system: PXR homodimer (NR concentration 270 nM)
# Procedure, shortened: as §1
# [15] = test system: RARa:RXR (NR concentration 270 nM, RXRa partner concentration 90 nM)
# Procedure, shortened: as §1
# [16] = test system: RARa homodimer (NR concentration 270 nM)
# Procedure, shortened: as §1
# [17] = test system: RARb:RXRa (NR concentration 270 nM, RXRa partner concentration 90 nM)
# Procedure, shortened: as §1
Sequence,PBM binding z-score [1],PBM binding z-score [2],PBM binding z-score [3],PBM binding z-score [4],PBM binding z-score [5],PBM binding z-score [6],PBM binding z-score [7],PBM binding z-score [8],PBM binding z-score [9],PBM binding z-score [10],PBM binding z-score [11],PBM binding z-score [12],PBM binding z-score [13],PBM binding z-score [14],PBM binding z-score [15],PBM binding z-score [16],PBM binding z-score [17]
TCGAGTAGGTTACGGGGGTATTCAGGGATGAAGA,1.78,2.4,0.457,4.07,3.45,4.49,4.53,2.64,3.61,4.5,5.38,1.51,2.09,0.83,2.49,0.925,2.07
TCGAGTAGGTTACGTGGGCATTCAGGGATGAAGA,-0.0639,0.328,-0.386,0.112,1.25,0.953,1.36,1.14,1.11,3.11,2.65,-0.0563,-0.044,-0.265,0.41,-0.517,0.704
CTATGTAGGGTAAGGGGGTCATTCAGTTTGAAAG,5.03,4.71,2.41,6.36,6.11,8.15,7.52,5,7.42,7.14,7.72,4.11,5.91,11.1,5.58,1.26,3.72
CTATGTAGGTTAAGGGGCTCATTCAGTTTGAAAG,0.164,0.226,-0.199,1.35,4.02,6.99,6.59,4.66,6.73,7.02,6.52,1.36,0.403,0.167,0.505,0.222,0.689
CTATGTAGGTTAAGGGGGTCATGCAGTTTGAAAG,5.42,4.98,1.95,6.22,6.35,9.11,8,6.71,8.07,7.51,7.75,4.7,5.74,8.41,6,1.78,3.79
TCGAGTAGGTTACCGGGGCATTCAGGGATGAAGA,0.549,0.561,-0.39,0.585,2.27,2.79,2.86,1.46,2,3.7,4.46,0.533,0.554,-0.524,0.534,-0.856,1.22
CCGAGTAGGTTACGAGGTGGCATTCAGTGCGAAT,0.103,2.1,-0.445,0.601,1.61,1.79,2.03,0.157,1.16,4.75,3.92,0.24,0.618,-0.0659,0.472,-0.0316,1.03
TCGAGTAGGTTAAGGGGGCATTCAGGGATGAAGA,2.95,2.79,1.01,4.58,3.99,5.19,5.78,3.91,5.72,4.21,4.69,2.85,2.67,1.9,2.87,1.41,2.47
CTATGTAGGTTAAGGGGGTCATTCGGTTTGAAAG,5.21,4.84,2.94,6.16,6.15,8.47,7.83,6.21,7.86,6.81,7.73,4.23,5.97,12.4,6.04,1.33,3.54
CCGAGTAGGTTATGAGGGGGCATTCAGTGCGAAT,3.13,6.86,1.95,6.27,3.29,1.69,3.12,1.53,2.77,3.45,4.11,1.86,4.85,5.74,2.87,0.734,2.06
CTATGTAGGTTAAGGGGGTCATTCATTTTGAAAG,4.9,4.91,3.28,6.23,5.9,8.6,7.7,6.27,7.77,7.22,7.67,2.86,5.45,5.06,5.94,1.58,3.38
CTATGTATGTTAAGGGGGTCATTCAGTTTGAAAG,4.79,5,3.54,6.57,5.68,5.43,6.26,3.94,5.84,4.85,5.88,5.05,5.85,9.76,5.5,3.39,3.74
CCGAGTAGGTTACGCGGGGGCATTCAGTGCGAAT,3.18,6.77,1.34,6.01,3.32,2.36,3.3,1.11,2.24,4.28,4.82,1.38,5.72,7.61,3.67,0.0169,2.29
CCGAGTAGGTTACGAGGGGCCATTCAGTGCGAAT,1.12,5.25,-0.218,3.07,1.76,1.4,1.54,0.0553,0.829,4.13,3.51,0.766,2.92,1.09,1.11,0.136,1.47
CTATGTAGGTTAAGGGGGTCATTCAATTTGAAAG,5.04,4.74,2.45,6.26,6.18,8.92,7.74,5.91,8.06,7.02,7.79,5.83,5.67,3.88,5.82,1.49,3.55
TCGAGTAGGCTACGGGGGCATTCAGGGATGAAGA,1.68,1.1,-0.259,3.17,2.56,1.6,2.51,1.38,1.8,2.36,3.36,0.299,1.77,0.484,1.43,-0.44,0.961

# From the supplement of paper PMC6555819
